Results from the supplement of paper PMC10849652.
Of roughly 7,900 targets only a part is listed; those with a hit were picked by preference. About 0.6% of all pairs of compound and target were hits.

Legend:
Experiment in all cases: log2 fold change, soluble protein after heating vs DMSO (PISA); higher = thermal stabilisation; K562 cells, 10 uM, 30 min; active = over 0.2 and 3.5 SD of the protein, either way, in both replicates (recomputed)
[1] = compound: NC(=O)Nc1cc(-c2cccc(F)c2)sc1C(=O)N[C@H]1CCCNC1
Method in brief: (§1)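 Soluble protein was quantified by TMTpro 16plex LC-MS/MS after channel sums were equalised. It was obtained as the supernatant after 21,000xg for 90 min from pooled aliquots of K562 cells (2×10^6 cells/mL, 10 μM compound, 30 min) heated for 3 min across 48°C-58°C and extracted in PBS with 0.5% NP-40 at 4°C. Thermal stability values are relative to control samples and come from duplicates. They are given as log2 fold changes.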

[2] = compound: NC(=O)c1cnc(N[C@@H]2CCCC[C@@H]2N)nc1Nc1cccc(-n2nccn2)c1
Method in brief: as §1

[3] = compound: NC1(c2ccc(-c3nc4ccn5c(=O)[nH]nc5c4cc3-c3ccccc3)cc2)CCC1
Method in brief: as §1

[4] = compound: NCC(=O)Nc1ccc(-n2nc(C(F)(F)F)cc2-c2ccc3c(ccc4ccccc43)c2)cc1
Method in brief: as §1

entinostat = compound: Nc1ccccc1NC(=O)c1ccc(CNC(=O)OCc2cccnc2)cc1 [entinostat]
Method in brief: as §1

vorinostat = compound: O=C(CCCCCCC(=O)Nc1ccccc1)NO [vorinostat]
Method in brief: as §1

citarinostat = compound: O=C(CCCCCCNC(=O)c1cnc(N(c2ccccc2)c2ccccc2Cl)nc1)NO [citarinostat]
Method in brief: as §1

silmitasertib = compound: O=C(O)c1ccc2c(c1)nc(Nc1cccc(Cl)c1)c1ccncc12 [silmitasertib]
Method in brief: as §1

[5] = compound: O=C1NC(=O)C(c2cnc3ccccn23)=C1c1cn2c3c(cc(F)cc13)CN(C(=O)N1CCCCC1)CC2
Method in brief: as §1

[6] = compound: c1cc(OCCN2CCCCC2)cc(-c2n[nH]c3ccc(-c4nnc[nH]4)cc23)c1
Method in brief: as §1

entospletinib = compound: c1cn2cc(-c3ccc4cn[nH]c4c3)nc(Nc3ccc(N4CCOCC4)cc3)c2n1 [entospletinib]
Method in brief: as §1

Measured: log2 fold change

TBC1D15 isoform 3 (UniProt Q8TC07)
Sequence of UniProt Q8TC07 (Q8TC07 whole entry, looked up): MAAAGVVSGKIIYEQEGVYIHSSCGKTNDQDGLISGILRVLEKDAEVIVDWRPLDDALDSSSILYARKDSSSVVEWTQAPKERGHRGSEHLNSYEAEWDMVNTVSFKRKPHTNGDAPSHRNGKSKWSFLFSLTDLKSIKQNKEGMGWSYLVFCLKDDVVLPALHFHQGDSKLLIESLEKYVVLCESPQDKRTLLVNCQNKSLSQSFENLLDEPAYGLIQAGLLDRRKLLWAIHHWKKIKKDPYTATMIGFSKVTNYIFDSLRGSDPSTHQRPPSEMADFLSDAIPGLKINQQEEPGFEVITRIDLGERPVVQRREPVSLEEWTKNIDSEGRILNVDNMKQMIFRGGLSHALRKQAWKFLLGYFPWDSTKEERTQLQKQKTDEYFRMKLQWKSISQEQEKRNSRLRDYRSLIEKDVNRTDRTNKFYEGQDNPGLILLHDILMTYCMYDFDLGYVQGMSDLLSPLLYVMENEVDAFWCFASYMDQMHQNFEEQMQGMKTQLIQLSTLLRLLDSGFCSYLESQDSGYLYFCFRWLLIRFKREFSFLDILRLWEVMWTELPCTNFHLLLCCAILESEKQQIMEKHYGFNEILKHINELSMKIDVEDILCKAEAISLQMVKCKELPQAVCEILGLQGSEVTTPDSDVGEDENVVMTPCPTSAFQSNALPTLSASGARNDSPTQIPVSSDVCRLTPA
inactive: [1] -0.013 | [2] -0.086 | [3] -0.202 | [4] -0.033 | entinostat 0.118 | vorinostat 0.101 | citarinostat 0.036 | silmitasertib 0.071 | [5] -0.008 | [6] -0.059 | entospletinib 0.007

STARD3NL (UniProt O95772)
Sequence of UniProt O95772 (O95772 whole entry, looked up): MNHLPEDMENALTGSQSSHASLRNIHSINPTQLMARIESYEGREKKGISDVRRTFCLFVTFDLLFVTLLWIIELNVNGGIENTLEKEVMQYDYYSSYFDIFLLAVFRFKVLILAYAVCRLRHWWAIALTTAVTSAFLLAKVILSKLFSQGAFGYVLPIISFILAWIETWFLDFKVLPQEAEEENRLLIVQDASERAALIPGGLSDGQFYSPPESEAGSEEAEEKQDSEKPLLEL
active: [3] -0.413
inactive: [1] 0.018 | [2] -0.104 | [4] -0.031 | entinostat 0.093 | vorinostat 0.037 | citarinostat 0.004 | silmitasertib 0.044 | [5] -0.013 | [6] 0.035 | entospletinib -0.088

SRRM2 (UniProt Q9UQ35)
inactive: [1] -0.004 | [2] -0.055 | [3] 0.005 | [4] -0.036 | entinostat 0.025 | vorinostat 0.226 | citarinostat 0.071 | silmitasertib -0.141 | [5] -0.225 | [6] -0.25 | entospletinib -0.048

SUOX (UniProt P51687)
Sequence of UniProt P51687 (P51687 whole entry, looked up): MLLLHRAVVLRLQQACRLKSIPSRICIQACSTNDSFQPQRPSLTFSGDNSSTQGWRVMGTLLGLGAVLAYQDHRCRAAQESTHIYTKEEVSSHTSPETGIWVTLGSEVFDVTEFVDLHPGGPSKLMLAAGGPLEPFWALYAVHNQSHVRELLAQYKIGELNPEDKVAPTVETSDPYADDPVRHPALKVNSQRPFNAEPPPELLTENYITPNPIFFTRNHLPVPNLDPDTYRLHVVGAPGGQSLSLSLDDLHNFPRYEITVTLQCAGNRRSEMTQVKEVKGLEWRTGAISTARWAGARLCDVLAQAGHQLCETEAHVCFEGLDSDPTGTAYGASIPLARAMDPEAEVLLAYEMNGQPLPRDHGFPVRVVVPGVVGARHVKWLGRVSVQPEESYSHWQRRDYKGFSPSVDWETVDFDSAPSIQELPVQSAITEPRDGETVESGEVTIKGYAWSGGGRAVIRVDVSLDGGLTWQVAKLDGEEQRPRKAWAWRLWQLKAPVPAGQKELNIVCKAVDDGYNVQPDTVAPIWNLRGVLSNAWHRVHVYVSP
inactive: [1] -0.031 | [2] -0.022 | [3] 0.025 | [4] -0.005 | entinostat -0.014 | vorinostat -0.124 | citarinostat -0.017 | silmitasertib -0.021 | [5] -0.027 | [6] 0.014 | entospletinib 0.03

SSR3 isoform 2 (UniProt Q9UNL2)
Sequence of UniProt Q9UNL2 (Q9UNL2 whole entry, looked up): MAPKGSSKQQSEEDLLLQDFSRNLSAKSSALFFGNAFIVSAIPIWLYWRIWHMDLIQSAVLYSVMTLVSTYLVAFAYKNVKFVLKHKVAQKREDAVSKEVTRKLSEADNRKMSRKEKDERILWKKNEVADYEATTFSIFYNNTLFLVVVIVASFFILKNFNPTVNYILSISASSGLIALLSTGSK
inactive: [1] -0.056 | [2] 0.18 | [3] -0.056 | entinostat -0.04 | vorinostat 0 | citarinostat 0.068 | silmitasertib 0 | [5] -0.028 | [6] -0.114 | entospletinib -0.012
active: [4] 0.369

STAT3 (UniProt P40763)
Sequence of UniProt P40763 (P40763 whole entry, looked up): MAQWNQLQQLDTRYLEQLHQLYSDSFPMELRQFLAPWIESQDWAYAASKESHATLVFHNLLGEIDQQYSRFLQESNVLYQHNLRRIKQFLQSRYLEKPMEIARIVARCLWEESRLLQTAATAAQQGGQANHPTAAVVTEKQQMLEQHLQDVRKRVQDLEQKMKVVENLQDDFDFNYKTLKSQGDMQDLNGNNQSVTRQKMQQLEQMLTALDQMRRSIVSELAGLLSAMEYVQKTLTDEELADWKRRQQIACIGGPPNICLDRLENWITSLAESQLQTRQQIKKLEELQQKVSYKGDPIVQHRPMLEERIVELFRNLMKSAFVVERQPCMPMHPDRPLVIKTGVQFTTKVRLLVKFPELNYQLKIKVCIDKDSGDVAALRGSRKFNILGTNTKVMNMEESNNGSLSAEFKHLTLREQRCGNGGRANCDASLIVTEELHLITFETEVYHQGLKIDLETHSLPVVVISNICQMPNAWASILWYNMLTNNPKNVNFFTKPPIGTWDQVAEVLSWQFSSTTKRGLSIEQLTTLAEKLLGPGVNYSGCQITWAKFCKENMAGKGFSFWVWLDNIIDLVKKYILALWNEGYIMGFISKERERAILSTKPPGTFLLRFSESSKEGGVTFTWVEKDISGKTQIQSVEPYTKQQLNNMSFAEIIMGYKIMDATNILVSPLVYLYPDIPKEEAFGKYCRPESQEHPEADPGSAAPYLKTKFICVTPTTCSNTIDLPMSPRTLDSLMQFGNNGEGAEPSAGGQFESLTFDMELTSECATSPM
inactive: [1] -0.001 | [2] -0.047 | [3] -0.2 | [4] -0.092 | entinostat 0.089 | vorinostat 0.101 | citarinostat 0.062 | silmitasertib 0.103 | [5] -0.036 | [6] -0.016 | entospletinib 0.026

SMAD9 (UniProt O15198)
Sequence of UniProt O15198 (O15198 whole entry, looked up): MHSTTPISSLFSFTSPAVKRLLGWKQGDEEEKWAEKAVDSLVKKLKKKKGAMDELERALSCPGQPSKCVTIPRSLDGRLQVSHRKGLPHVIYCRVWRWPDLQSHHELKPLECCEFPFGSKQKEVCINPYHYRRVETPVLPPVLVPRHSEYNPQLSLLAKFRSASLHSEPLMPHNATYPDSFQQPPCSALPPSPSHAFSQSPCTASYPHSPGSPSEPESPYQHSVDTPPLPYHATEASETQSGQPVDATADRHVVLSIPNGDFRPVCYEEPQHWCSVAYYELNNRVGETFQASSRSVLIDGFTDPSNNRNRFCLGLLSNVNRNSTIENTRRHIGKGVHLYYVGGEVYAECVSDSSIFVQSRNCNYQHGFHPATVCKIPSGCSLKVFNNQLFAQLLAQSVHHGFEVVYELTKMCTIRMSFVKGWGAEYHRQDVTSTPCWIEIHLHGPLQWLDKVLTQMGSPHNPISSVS
inactive: [1] -0.114 | [2] 0.001 | [3] -0.069 | [4] 0.05 | entinostat -0.076 | vorinostat 0.006 | citarinostat -0.017 | silmitasertib -0.055 | [5] -0.111 | [6] -0.029 | entospletinib -0.026

SLC7A6OS (UniProt Q96CW6)
Sequence of UniProt Q96CW6 (Q96CW6 whole entry, looked up): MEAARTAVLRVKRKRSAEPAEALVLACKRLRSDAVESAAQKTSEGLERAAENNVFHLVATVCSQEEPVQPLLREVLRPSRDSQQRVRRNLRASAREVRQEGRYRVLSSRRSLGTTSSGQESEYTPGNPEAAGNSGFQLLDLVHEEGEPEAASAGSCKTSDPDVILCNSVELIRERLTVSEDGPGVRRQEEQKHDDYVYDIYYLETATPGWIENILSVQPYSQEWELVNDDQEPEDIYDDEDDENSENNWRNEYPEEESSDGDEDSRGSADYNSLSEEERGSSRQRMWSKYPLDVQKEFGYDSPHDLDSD
inactive: [1] -0.023 | [2] -0.085 | [3] -0.079 | [4] 0.042 | entinostat -0.043 | vorinostat 0.056 | citarinostat 0.098 | silmitasertib 0.06 | [5] -0.036 | [6] -0.037 | entospletinib 0.052

SNRNP27 (UniProt Q8WVK2)
Sequence of UniProt Q8WVK2 (Q8WVK2 whole entry, looked up): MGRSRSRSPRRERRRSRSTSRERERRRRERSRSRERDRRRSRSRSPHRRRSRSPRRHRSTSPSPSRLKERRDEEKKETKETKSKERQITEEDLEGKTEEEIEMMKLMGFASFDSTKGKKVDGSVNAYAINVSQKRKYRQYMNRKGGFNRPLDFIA
inactive: [1] 0.022 | [2] -0.015 | [3] -0.034 | [4] -0.043 | entinostat -0.024 | vorinostat -0.008 | citarinostat -0.003 | silmitasertib 0.06 | [5] 0.038 | [6] -0.025 | entospletinib 0.025

TBC1D5 isoform 2 (UniProt Q92609)
Sequence of UniProt Q92609 (Q92609 whole entry, looked up): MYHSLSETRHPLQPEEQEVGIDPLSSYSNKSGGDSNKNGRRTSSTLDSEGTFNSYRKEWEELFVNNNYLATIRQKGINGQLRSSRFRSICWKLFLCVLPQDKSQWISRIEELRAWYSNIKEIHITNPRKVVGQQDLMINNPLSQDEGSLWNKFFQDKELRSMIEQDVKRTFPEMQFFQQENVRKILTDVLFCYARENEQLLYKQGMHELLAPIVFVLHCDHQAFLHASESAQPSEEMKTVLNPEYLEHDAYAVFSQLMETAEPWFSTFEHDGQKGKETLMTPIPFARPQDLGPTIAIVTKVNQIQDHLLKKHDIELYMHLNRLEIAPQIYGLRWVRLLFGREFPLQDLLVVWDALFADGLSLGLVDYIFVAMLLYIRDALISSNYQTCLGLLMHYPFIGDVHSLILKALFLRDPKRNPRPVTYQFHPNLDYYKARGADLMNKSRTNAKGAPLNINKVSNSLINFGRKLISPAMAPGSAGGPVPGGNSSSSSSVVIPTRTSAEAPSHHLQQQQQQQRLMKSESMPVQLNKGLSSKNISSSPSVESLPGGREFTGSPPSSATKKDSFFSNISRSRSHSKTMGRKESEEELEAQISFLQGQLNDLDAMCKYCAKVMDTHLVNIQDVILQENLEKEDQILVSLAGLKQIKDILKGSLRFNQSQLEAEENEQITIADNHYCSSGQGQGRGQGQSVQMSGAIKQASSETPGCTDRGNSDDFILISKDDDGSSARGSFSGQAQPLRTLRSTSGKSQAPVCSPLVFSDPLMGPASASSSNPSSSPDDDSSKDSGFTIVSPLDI
inactive: [1] -0.006 | [2] -0.103 | [3] -0.233 | [4] -0.058 | entinostat 0.029 | vorinostat 0.086 | citarinostat 0.111 | silmitasertib 0.031 | [5] -0.076 | [6] -0.094 | entospletinib -0.02

TIAL1 isoform 2 (UniProt Q01085)
Sequence of UniProt Q01085 (Q01085 whole entry, looked up): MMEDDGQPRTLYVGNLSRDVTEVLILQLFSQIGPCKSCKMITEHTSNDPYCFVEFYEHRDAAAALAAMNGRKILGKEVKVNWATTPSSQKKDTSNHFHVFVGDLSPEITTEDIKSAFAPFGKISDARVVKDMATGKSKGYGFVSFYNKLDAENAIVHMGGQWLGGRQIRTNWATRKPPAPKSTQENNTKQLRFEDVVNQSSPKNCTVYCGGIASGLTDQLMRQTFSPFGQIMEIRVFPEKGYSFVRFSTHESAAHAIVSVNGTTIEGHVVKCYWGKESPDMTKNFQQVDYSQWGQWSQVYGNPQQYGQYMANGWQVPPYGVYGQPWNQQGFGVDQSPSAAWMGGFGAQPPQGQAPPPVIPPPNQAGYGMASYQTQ
inactive: [1] -0.014 | [2] -0.026 | [3] -0.05 | [4] -0.048 | entinostat -0.005 | vorinostat 0.025 | citarinostat -0.002 | silmitasertib -0.003 | [5] 0.003 | [6] -0.036 | entospletinib 0.003
